Bioassay records from PubChem BioAssay.
ALDH1A1 block – inhibitors of human aldehyde dehydrogenase 1A1. P00352. Purified ALDH1A1, NADH fluorescence, propionaldehyde substrate. AID 1030. Potency, µM (series often up to 75.3 µM), without a hit: at the highest dose activity, negative = inhibition, usual class: inhibitors. hit rate 7.3% among 220,000;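 note: plate controls were no enzyme wells and a reference inhibitor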
Tau fibril ThT – inhibitors of human tau fibril formation, thioflavin T binding; P10636; recombinant tau K18 P301L, heparin-induced fibrillization, ThT fluorescence; Potency, µM (series often up to 57.4 µM), inactives show at the top dose activity, negative = inhibition, usual class: inhibitors; hit rate 2.1% among 270,000; AID 1460; active = well fitted curve in the direction sought with a large enough effect; inconclusive = small, poorly fitted or top-dose-only effect, or another doubt; inactive = no such curve, though single readings can be large; an effect the other way counts as inactive or inconclusive; note: nearly all actives have a fitted effect of over 55% in size
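ThT emission at 510 nm, taken 1 hr after adding 30 uM dye, quantifies aggregates formed when 20 uM heparin acts on human tau K18 P301L for 6 hr at 37 C.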
Tau fibril FP – blocks human tau fibril formation measured by polarization | P10636 | K18 P301L tau heparin fibrillization, Alexa594 FP, 6 h | Potency, µM (series often up to 57.7 µM), without a hit: at the top dose activity, negative = inhibition, usual class: inhibitors | hit rate 0.39% among 280,000 | AID 1468; active = well fitted curve in the direction sought with a large enough effect; inconclusive = small, poorly fitted or top-dose-only effect, or another doubt; inactive = no such curve, though single readings can be large; an effect the other way counts as inactive or inconclusive; note: nearly all actives have a fitted effect of over 55% in size
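Steps: dispense K18 P301L tau (15 uM plus 0.24 uM Alexa 594 tracer, final) in pH 7 sodium acetate; add compound; add heparin (20 uM final); incubate 6 hr, 37 C; add ThT (30 uM final); after 1 hr ambient, read FP.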
KDM4E inh – inhibitors of human JMJD2E histone demethylase; B2RXH2; Potency, µM (top dose mostly 57.1 µM), without a hit: at the highest dose activity change, negative = inhibition, usual class: inhibitors; JMJD2E catalytic domain, FDH-coupled NADH fluorescence (FDH is formaldehyde dehydrogenase); AID 2147; hit rate 1.6% among 230,000;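 note: 0% = wells with enzyme and -100% = buffer wells without enzyme; nearly all actives have a fitted effect of over 50% in size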
Target sequence (B2RXH2 1-337 limits assumed): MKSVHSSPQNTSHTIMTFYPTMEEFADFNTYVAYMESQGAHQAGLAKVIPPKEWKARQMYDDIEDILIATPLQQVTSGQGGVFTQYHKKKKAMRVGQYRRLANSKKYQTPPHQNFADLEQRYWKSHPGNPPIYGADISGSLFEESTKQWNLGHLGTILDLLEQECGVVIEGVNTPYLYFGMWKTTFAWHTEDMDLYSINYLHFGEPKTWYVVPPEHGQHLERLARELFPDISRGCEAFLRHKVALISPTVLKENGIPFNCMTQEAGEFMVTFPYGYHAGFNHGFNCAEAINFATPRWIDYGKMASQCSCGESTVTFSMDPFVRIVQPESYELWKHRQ
Tau fluor cs – counter-screen for tau fibril formation inhibitors | tau K18 P301L (four-repeat tau fragment) Alexa594 fluorescence, heparin fibrillization | Potency, µM (top dose mostly 57.7 µM), for the others: at the top dose activity change, negative = decrease | hit rate 0.93% among 280,000 | AID 1463; active = well fitted curve in the direction sought with a large enough effect; inconclusive = small, poorly fitted or top-dose-only effect, or another doubt; inactive = no such curve, though single readings can be large; an effect the other way counts as inactive or inconclusive; note: nearly all actives have a fitted effect of over 55% in size
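Human K18 P301L tau (15 uM unlabeled plus 0.24 uM Alexa 594-labeled, final) in 100 mM sodium acetate pH 7 was mixed with compound and 20 uM heparin and incubated 6 hr at 37 C.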
HPGD inh – blocks human HPGD enzyme activity; P15428; purified HPGD, NADH fluorescence kinetic, PGE2 substrate; Potency, µM, without a hit: at the top dose activity change, negative = inhibition, hits mostly inhibitors; hit rate 4.3% among 150,000; AID 894
Target sequence (P15428 whole entry, looked up): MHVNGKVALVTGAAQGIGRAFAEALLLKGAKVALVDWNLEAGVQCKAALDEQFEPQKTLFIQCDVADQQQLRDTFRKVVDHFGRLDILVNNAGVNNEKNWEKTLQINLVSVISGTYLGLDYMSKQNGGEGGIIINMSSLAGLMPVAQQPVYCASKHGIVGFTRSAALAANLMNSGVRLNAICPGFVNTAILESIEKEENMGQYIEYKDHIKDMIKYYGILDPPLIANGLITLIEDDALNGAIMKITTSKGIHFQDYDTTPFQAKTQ
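20 nM HPGD preincubated 15 min at room temperature with compound in 50 mM Tris-HCl pH 8, 0.01% Tween 20. Started with 1 mM NAD+ and 30 uM prostaglandin E2; NADH fluorescence (360/450 nm) read 5 times over 30-s intervals, last minus first.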
Active calls of the source: *; ! = a repeat was not active; [ ] = another dose, or the depositor's remark. Most compounds without a hit are left out; they make up all but 9.9% or so of the library. Unless noted, calls come from the whole dose curve; as a rule, active = well fitted inhibition curve with a large enough effect (not every such curve was filed as active); inconclusive = small, poorly fitted or top-dose-only effect, or another doubt; inactive = no such curve, though single readings can be large or run the other way. Unless noted, % is set by controls: 0 for no effect and ±100 for the full control effect; potency is the fitted concentration of half-maximal effect.

`O=C1C=C(NCc2ccccc2)c2ccccc2C1=O` gave ALDH1A1 block inconclusive, Tau fibril ThT 14µM*, Tau fibril FP inconclusive, KDM4E inh inconclusive and Tau fluor cs -25%.
Screening COC(=O)C(Cc1c[nH]c2ccccc12)NC(=O)c1cc(-c2ccc(OC)c(OC)c2)oc1C (stereo not given) returned ALDH1A1 block 28µM*, Tau fibril ThT inconclusive, Tau fibril FP inconclusive, KDM4E inh 0%, Tau fluor cs inconclusive and HPGD inh 32µM*.
For O=C(N/N=C/c1ccccc1O)c1cc(-c2ccccc2)n[nH]1 the results were ALDH1A1 block 9% and HPGD inh -17%.
O=C(NCc1cccs1)c1ccccc1 was read as ALDH1A1 block 7%, Tau fibril ThT 0%, Tau fibril FP 1%, KDM4E inh 1%, Tau fluor cs -3% and HPGD inh 25µM*.
Fc1ccc(-c2c[nH]c(=S)n2Cc2ccccc2)cc1 was read as ALDH1A1 block 0.35µM*, Tau fibril ThT -6%, Tau fibril FP 0%, KDM4E inh -17% and Tau fluor cs -21%.
Screening O=C(Nc1cc(C(=O)N2CCCC2)ccc1N1CCCC1)c1ccccc1 returned ALDH1A1 block inconclusive, Tau fibril ThT 5%, Tau fibril FP 3%, KDM4E inh 6%, Tau fluor cs 3% and HPGD inh 25µM*.
For O=S(=O)(c1ccc(NC(=S)Nc2ccccc2)cc1)N1CCOCC1 the results were ALDH1A1 block 20µM*, Tau fibril ThT -2%, Tau fibril FP -5%, KDM4E inh -20%, Tau fluor cs -5% and HPGD inh -6%.
For CCOC(=O)c1cccc(-n2c(C)cc(C=O)c2C)c1 the results were ALDH1A1 block 11µM*, Tau fibril ThT -2%, Tau fibril FP -5%, KDM4E inh -7%, Tau fluor cs 7% and HPGD inh -1%.
`CC(=O)c1cccc(NC(=O)c2cnn(-c3cccc(C)c3)c2-n2cccc2)c1` gave Tau fibril ThT 5%, Tau fibril FP -14% and Tau fluor cs -14%.
For Cc1ccc(C)c(S(=O)(=O)N2CCC(c3nc4c(nnn4Cc4ccc(F)cc4)c(=O)[nH]3)CC2)c1 the results were ALDH1A1 block -10%, Tau fibril ThT -10%, Tau fibril FP -10%, KDM4E inh 1%, Tau fluor cs -24% and HPGD inh 13µM*.
CCOC(=O)C(C)Oc1cccc2c(=O)n(CC(=O)N3CCCc4ccccc43)ccc12 (stereo not given) was read as ALDH1A1 block 20µM*, Tau fibril ThT -13%, Tau fibril FP 3%, KDM4E inh 3%, Tau fluor cs -6% and HPGD inh inconclusive.
For O=C(O)CCCNC(=O)OCc1ccccc1 the results were ALDH1A1 block 8%, Tau fibril ThT -10%, Tau fibril FP -11%, KDM4E inh -5%, Tau fluor cs -11% and HPGD inh 0%.
O=C(CSc1nnnn1-c1ccccc1)N1CCc2ccccc21 was read as ALDH1A1 block -10%, Tau fibril ThT 4%, Tau fibril FP -2%, KDM4E inh 4%, Tau fluor cs -9% and HPGD inh 0%.
For COc1ccc2[nH]c(-c3ccccc3)c(CCNC(C)=O)c2c1 the results were ALDH1A1 block inconclusive, Tau fibril ThT -15%, Tau fibril FP 13%, KDM4E inh inconclusive, Tau fluor cs -20% and HPGD inh inconclusive.
Screening O=C(CCC(=O)N/N=C/c1c[nH]c2ccccc12)NCc1ccccc1 returned ALDH1A1 block -6%, Tau fibril ThT -8%, Tau fibril FP 8%, KDM4E inh -4%, Tau fluor cs -11% and HPGD inh -3%.
For Cc1ccc2nc(Cl)c(C3CC(c4ccco4)=NN3S(C)(=O)=O)cc2c1 (stereo not given) the results were Tau fibril ThT inconclusive, Tau fibril FP 0%, KDM4E inh -23% and Tau fluor cs -19%.
CCOc1ncccc1C(=O)OCc1nnc(-c2ccccc2)o1 was read as ALDH1A1 block 6%, Tau fibril ThT -5%, Tau fibril FP 3%, KDM4E inh 5%, Tau fluor cs -6% and HPGD inh 16µM*.
For Cc1ccc2nc(Nc3ccc4[nH]c(=O)[nH]c4c3)c(-n3nc(C)cc3C)nc2c1 the results were ALDH1A1 block 2%, Tau fibril ThT inconclusive, Tau fibril FP 15%, KDM4E inh -5%, Tau fluor cs 11µM*[quencher] and HPGD inh -1%.
For CC(=O)CSc1nc2ccccc2s1 the results were ALDH1A1 block -15%, Tau fibril ThT inconclusive, Tau fibril FP -1%, KDM4E inh 1%, Tau fluor cs -5% and HPGD inh -11%.
Screening CCn1c2ccc(C)cc2c2nnc(NN)nc21 returned ALDH1A1 block 25µM*, Tau fibril ThT inconclusive, Tau fibril FP -13%, KDM4E inh -10%, Tau fluor cs -5% and HPGD inh -13%.
Cc1csc(NC(=O)c2cccn2C)n1 was read as ALDH1A1 block 4%, Tau fibril ThT -7%, Tau fibril FP -4%, KDM4E inh 1%, Tau fluor cs -5% and HPGD inh inconclusive.
CCCNC(=O)CSc1c2c(nc3ccc(Cl)cc13)CCCC2 was read as Tau fibril ThT -14%, Tau fibril FP 5% and Tau fluor cs -8%.
`COc1cc(C/C=C\c2ccccc2)c(OC)cc1O` gave ALDH1A1 block 25µM*, Tau fibril ThT 20µM*, Tau fibril FP inconclusive, KDM4E inh inconclusive, Tau fluor cs inconclusive and HPGD inh -20%.
Screening Cc1ccccc1N/C(=C(/C(Cl)=C(Cl)Cl)[N+](=O)[O-])n1nnc2ccccc21 returned ALDH1A1 block 14µM*, Tau fibril ThT inconclusive, Tau fibril FP -10%, KDM4E inh 4%, Tau fluor cs -14% and HPGD inh -15%.
CC(C)CCOc1ccc(C(=O)CCNC(C)C(=O)O)cc1 (stereo not given) was read as ALDH1A1 block 0.13µM*, Tau fibril ThT -8%, Tau fibril FP -2%, KDM4E inh 4%, Tau fluor cs 2% and HPGD inh -17%.
Screening CCN(CC(=O)Nc1sc2c(c1C#N)CCC(C)C2)Cc1nc2ccccc2c(=O)[nH]1 (stereo not given) returned ALDH1A1 block 25µM*, Tau fibril ThT inconclusive, Tau fibril FP 10%, KDM4E inh -3% and Tau fluor cs -21%.
For CCc1ccc2[nH]c(=O)c(CN(Cc3ccccc3)Cc3nnnn3Cc3ccco3)cc2c1 the results were ALDH1A1 block 13µM*, Tau fibril ThT -17%, Tau fibril FP 1%, KDM4E inh inconclusive, Tau fluor cs -12% and HPGD inh -25%.
